Compound activity deposited in PubChem BioAssay by several laboratories.
BoNT-F LC inh: blocks Botulinum neurotoxin F light chain protease; AID 588497; Multiplex microsphere protease cleavage assay, flow cytometry; hit rate 0.22% among 360,000; inhibition, % at 10 µM; in the data active = inhibition above about 35%, passing the limit was not always enough; inconclusive = no clear call, values can overlap the other calls; note: plate controls were buffer without enzyme for full effect and enzyme alone for no effect
Anthrax LF prot: anthrax lethal factor protease inhibition; hit rate 0.12% among 360,000; inhibition, % at 10 µM; AID 588501; multiplex microsphere protease cleavage assay, LF; note: plate controls were buffer without enzyme for full effect and enzyme alone for no effect
Autofluor counter: counter-screen for toxin protease inhibitors: compound fluorescence. fluorescence intensity (concentration not given with the values). hit rate 3.1% among 360,000. compound autofluorescence counterscreen, microsphere flow cytometry; hits give high values. AID 624483; in the data active = fluorescence intensity above about 16000; inconclusive = no clear call, values can overlap the other calls
Mtb FBA inh: Mtb fructose-bisphosphate aldolase inhibition; hit rate 2.3% among 360,000; AID 588726; inhibition, % at 1 µM; purified M. tuberculosis FBA, fluorescence read-out; P9WQA3; in the data active = inhibition above about 27%;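 note: 0% = vehicle and 100% = reference inhibitor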
Target sequence (P9WQA3 whole entry, looked up): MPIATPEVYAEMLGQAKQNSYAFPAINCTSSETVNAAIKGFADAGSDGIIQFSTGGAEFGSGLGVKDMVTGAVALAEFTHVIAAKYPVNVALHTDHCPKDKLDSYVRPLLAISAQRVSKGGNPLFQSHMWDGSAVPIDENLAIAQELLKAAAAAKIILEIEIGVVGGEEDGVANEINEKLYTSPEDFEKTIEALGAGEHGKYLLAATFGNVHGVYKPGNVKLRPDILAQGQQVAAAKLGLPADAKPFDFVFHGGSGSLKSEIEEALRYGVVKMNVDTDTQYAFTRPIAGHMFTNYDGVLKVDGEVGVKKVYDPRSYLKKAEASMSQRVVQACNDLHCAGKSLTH
GDH-TPI inh: GDH-TPI coupled enzyme inhibition counter-screen; inhibition, % at 4.8 µM; GDH-TPI coupled enzyme counterscreen, NADH absorbance; hit rate 1.2% among 360,000; in the data active = inhibition above about 30%;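 note: 0% = DMSO wells and 100% = wells lacking the enzyme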
BoNT-A LC inh2: inhibitors of Botulinum neurotoxin A light chain protease; multiplex microsphere protease substrate cleavage, flow cytometry; inhibition, % at 10 µM; hit rate 0.17% among 360,000; AID 588499; note: plate controls were buffer without enzyme for full effect and enzyme alone for no effect
The depositor's hits bear a star; ? = inconclusive; / = no result shown; + = active, no number. An excerpt weighted towards active compounds, which were near 6.7% of everything screened. Cut-off read from the data, not from the text of the source, unless noted: active = inhibition above about 30%; inconclusive = no clear call, values can overlap the other calls; inactive = below that.

SMILES | BoNT-F LC inh | Anthrax LF prot | Autofluor counter | Mtb FBA inh | GDH-TPI inh | BoNT-A LC inh2
COC(=O)c1ccccc1NC(=O)CNC(=O)c1ccc(OC)cc1 | -4 | 0 | 4270 | -2 | -3 | 1
CN(C)c1ccc(/C=C/c2nnnn2-c2ccccc2)cc1 | -1 | 1 | 7786 | -1 | 41* | 0
Cc1ccc(C)n1-c1ccc(C(=O)N2CCOCC2)cc1 | -1 | -1 | 22385* | 0 | 0 | ?
Cn1c(=O)c2c(nc(CN3CCN(C(=O)c4ccco4)CC3)n2Cc2ccc(Cl)cc2)n(C)c1=O | 3 | -5 | 18363* | 3 | -11 | 4
Cc1ccc(C(=O)OCC(=O)NCCc2ccc(S(N)(=O)=O)cc2)o1 | -3 | -5 | 3772 | -1 | 1 | 0
COc1ccccc1-n1nnnc1SCC(=O)Nc1ccccn1 | 5 | -10 | 19311* | 0 | 11 | 4
O=c1oc2c(CN3CCCCC3)c(O)ccc2c2c1CCCC2 | -7 | 1 | 9481 | + | 24 | 1
O=C(O)c1ccccc1S(=O)(=O)c1ccccc1CO | -2 | -3 | 2719 | -2 | 12 | 0
O=C(Cn1cncn1)NCc1ccccc1Br | -2 | -3 | 20396* | 0 | 8 | ?
O=C(COc1ccccc1CNCc1ccccc1)Nc1ccccc1 | -12 | -6 | 24425* | 0 | 3 | ?
COC(=O)c1ccc(NC(=O)CSc2nnc(C)n2-c2ccccc2)cc1 | 13 | -8 | 19301* | 2 | 11 | 9
OCCNc1nc(C2CC2)nc2c1nnn2Cc1ccccc1Cl | -2 | 0 | 23293* | 1 | 2 | ?
Cc1nc(SCc2nc3ccc(Br)cc3[nH]2)c2oc3ccccc3c2n1 | -7 | -7 | 3072 | 5 | 11 | 0
Cc1ccc(O)c(C2=NNC(O)(C(F)(F)F)C2)c1 (stereo not drawn) | -3 | -8 | 2349 | 1 | 13 | 0
O=C1CSc2ccc(C(=O)NCCc3ccc(Cl)cc3Cl)cc2N1 | -14 | -4 | 4043 | 1 | 7 | 0
COc1cc(/C=C/C(=O)c2ccc(Cl)s2)cc(OC)c1O | -3 | 6 | 21357* | -9 | 16 | ?
O=C1/C(=C\c2ccccn2)SC(=S)N1Nc1ncc(C(F)(F)F)cc1Cl | 3 | 0 | 22887* | 6 | 3 | 2
O=C(NCCN1C(=O)S/C(=C\c2ccc(F)cc2)C1=O)c1cccc(S(=O)(=O)N2CCOCC2)c1 | 0 | -2 | 3019 | -3 | 36* | 0
Cc1ccc(C)c(S(=O)(=O)Nc2ccccc2C(=O)Nc2cc(C)on2)c1 | 2 | -4 | 7945 | 135* | 15 | 0
CCOc1ccccc1C(=O)NCC(=O)NNC(=O)CN(C)S(=O)(=O)c1ccc(Cl)cc1 | 12 | -1 | 5429 | 4 | 16 | 3
COC(=O)c1ccc(COc2ccc(-c3nnn(CC(N)=O)n3)cc2)cc1 | -7 | -2 | 2238 | 0 | 3 | -1
O=C(CN1CCC(NC(=O)c2ccc(F)cc2)CC1)NCc1ccccc1F | -4 | -1 | 17206* | 0 | 4 | -2
CCNc1ccc(Br)cc(C(=O)/C=C/c2ccc(Cl)cc2)c1=O | 6 | 26 | 7902 | -2 | 16 | 29
C#CCN(C[C@H]1[C@H](OC(=O)Nc2c(C)noc2C)[C@H](OC(=O)Nc2c(C)noc2C)C[C@H]2C(=O)N(c3ccccc3)C(=O)[C@@H]12)S(=O)(=O)c1ccc(C)cc1 | 5 | 3 | 3369 | -2 | -3 | 0
CCOC(=O)c1cnn(CCOC(=O)C2CC2)c1NC(=O)C1CC1 | -2 | -2 | 20293* | 1 | -6 | 1
SMILES | BoNT-F LC inh | Anthrax LF prot | Autofluor counter | Mtb FBA inh | GDH-TPI inh | BoNT-A LC inh2
COc1cccc(-c2cc(C(=O)Nc3cc(OC)c(OC)c(OC)c3)no2)c1 | -36 | -7 | 9925 | 3 | 7 | -4
C=CCn1c(CCNC(=O)c2ccc(Cl)c(Cl)c2)nnc1SCCOc1ccc(OC)cc1 | -3 | 0 | 21454* | 1 | -11 | ?
N#Cc1ccccc1OCc1nnc(-c2ccccc2Br)o1 | -20 | 7 | 4084 | 0 | -6 | -7
CCn1c(C)nc2cc(C(=O)NNC(=S)Nc3ccc(Cl)cc3Cl)ccc21 | 0 | -3 | 1965 | 1 | 2 | 0
Cc1c(/C=N/NC(=O)C(NC(=O)c2ccc3c(c2)OCO3)C(C)C)c2ccccc2n1C (stereo not drawn) | 2 | -3 | 9541 | 2 | 38* | 0
COCC(=O)Nc1ccc(S(=O)(=O)Nc2onc(C)c2C)cc1 | -5 | 0 | 3538 | -1 | -4 | 0
O=C(CSc1nnc(-c2ccc(Br)cc2)o1)Nc1cccc2ccccc12 | 2 | 0 | 23146* | 2 | 4 | 2
CCC(=O)Nc1ccc2c(c1)nc1n2CCSC1 | / | / | / | 5 | 2 | /
